High-throughput results from PubChem BioAssay.
WT yeast gro inh: growth inhibition of WT yeast, mitochondrial fusion screen. mitochondrial fusion phenotypic screen, WT strain. inhibition, % at 10 µM. actives 2.1% (n = 190,000); in the data active = inhibition above about 58%; tested in S. cerevisiae
ROMK primary: modulators of human ROMK potassium channel. Tet-inducible ROMK, thallium flux fluorescence; actives lie on both sides. B-score at 10 µM. actives 2% (n = 130,000);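 active = signal ratio slope over the read window, or its plate-corrected B-score, at least 3 SD from the plate mean, either direction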;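 note: B-score of the F/F0 ratio slope over 7 to 12 s after thallium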
Ins promoter up: MIN6 insulin promoter up-regulation; MIN6 insulin promoter-GFP reporter, high-content imaging; hits give high values; z-score at 5 µM; actives 0.3% (n = 190,000); AID 1625;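 active = z-score above 3 at 5 µM with at least 500 cells counted in the well; inconclusive = wells under 500 cells, flagged as cytotoxic or low count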
Lmaj promast: reduces viability of Leishmania major promastigotes; resazurin fluorescence viability; actives 9% (n = 200,000); inhibition, % at 10 µM; in the data active = inhibition above about 50%;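 note: promastigotes grown with compound for 44 hours at 28 °C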
KCC2 mod: modulates chloride dependent transport by human KCC2 | Q9H2X9 | KCC2 cells, thallium flux FluoZin-2 fluorescence | B-score of Tl+ flux slope (higher = more flux/activation; lower = inhibition) at 10 µM | actives 2.2% (n = 190,000) | AID 1456;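 active = thallium flux slope and its plate-corrected score both differing from the plate sample mean at a set confidence after two filtering rounds, in either direction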;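 note: slope of fluorescence scaled to starting intensity during 10 to 20 s after thallium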
Insulin prom inh: TRM-6 insulin promoter activity inhibition | actives 0.9% (n = 130,000) | AID 1273 | TRM-6 cells (human fetal islet line), insulin promoter-eGFP reporter, imaging; reporter expression induced with tamoxifen | inhibition, % at 2 µM;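 active = inhibition above the mean plus 3 SD, with well images judged a real hit on visual review, cut at about 60% in these data, passing the limit was not always enough; inconclusive = inhibition over the cutoff but images rejected on review; inactive = inhibition not above the cutoff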
ROMK retest: retested hit modulating human ROMK potassium channel | AID 1917 | ROMK thallium flux, fluorescence ratio; hits give low values | normalized thallium flux (F/F0 slope) at 10 µM | shares compounds with ROMK primary | actives 54% (n = 3,000);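 active = Flux at 10 µM at least 3 SD below or above vehicle control mean in one or both replicates; inconclusive = no clear call, values can overlap the other calls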
A number is an active result; – = inactive; ? = inconclusive; · = not tested or not shown. Compounds with a hit are over-represented: about 12% of the library has one in this group of screens.

SMILES	WT yeast gro inh	ROMK primary	Ins promoter up	Lmaj promast	KCC2 mod	Insulin prom inh	ROMK retest
O=C(CCCc1nc2ccccc2s1)NCc1ccccc1	–	–	–	–	–	–	·
COc1cc(/C=C(\C#N)C(=O)Nc2ccccc2C(=O)O)cc(Cl)c1OC	–	-4.58	–	–	–	·	0.0571
O=C1/C(=C/c2cccnc2)SC(=S)N1CC1CCCO1 (stereo not given)	–	-4	–	–	–	–	?
CCN1CCN(C(=S)Nc2cccc(Cl)c2)CC1	–	·	–	–	–	–	·
Cc1cccc(C(=O)NCCc2csc(C)n2)c1	–	·	–	–	·	·	·
Cc1ccc(S(=O)(=O)Nc2cc(-c3nn(C)c(=O)c4ccccc34)ccc2N2CCOCC2)cc1	–	–	–	–	·	–	·
CCOc1ccc(-n2c(SCC(=O)Nc3cc(C)on3)nnc2-c2c[nH]c3ccccc23)cc1	63	4.3	·	–	–	–	–
Cc1csc(NC(=O)c2cc(-c3ccccc3)nc3ccccc23)n1	62	·	–	–	–	·	–
Cc1sc(NC(=O)c2ccccc2)c(C(c2ccc(Cl)cc2)N2CCN(CCO)CC2)c1C (stereo not given)	91	-2.4	–	95	–	–	–
CCOc1ccc2ncc(S(=O)(=O)c3ccc(C)cc3)c(N3CCC4(CC3)OCCO4)c2c1	–	·	–	–	–	·	0.063
CCn1c(=O)cc(SCC(=O)NCc2ccco2)c2ccccc21	·	3.5	–	–	–	·	–
CN1C(=O)c2ccccc2C(C(=O)O)C1c1cccc(Cl)c1 (stereo not given)	–	1.6	–	–	–	–	–
CC(=O)c1cc2c(cc1NC(=O)CN1CCN(C(=O)c3ccco3)CC1)OCO2	–	·	·	–	–	·	·
CC(C)c1[nH]nc2c1C(c1cccs1)C(C#N)=C(N)O2 (stereo not given)	–	-5.7	–	59	–	–	0.058
COc1cccc(CNC(=O)CCC2CCCN(C/C=C/c3ccccc3OC)C2)c1 (stereo not given)	–	-5.47	–	–	–	·	0.065
CCOc1ccccc1C(=O)N(CN1CCCC1=O)c1ccc(C)c(Cl)c1	–	·	–	–	–	·	·
O=C(N/N=C/c1ccc([N+](=O)[O-])o1)C(O)c1ccccc1 (stereo not given)	·	–	–	·	–	·	·
O=C1c2[nH]nc(-c3ccccc3O)c2C(c2cccc(Cl)c2)N1CC1CCCO1 (stereo not given)	–	-2.4	–	–	·	·	0.052
COc1ccc(CNC(=O)c2cc3c(=O)[nH]c4ccccc4c3n2C)cc1	–	–	–	–	–	·	·
CN(CC1CCCO1)S(=O)(=O)c1ccc(C(=O)Nc2nc(-c3ccccn3)cs2)cc1 (stereo not given)	–	·	·	100.3	–	·	–
COc1ccc(-c2coc3cc(OC)cc(O)c3c2=O)cc1	–	·	–	–	–	–	·
C/C=C(\C)C(=O)NCCN1C2=NC[C@@H](Cc3ccccc3)N2C[C@H]1Cc1ccc(O)cc1	–	·	–	–	–	·	·
O=C(CCS(=O)(=O)c1ccccc1)Nc1ccc2c(c1)C(=O)NC2=O	–	–	–	–	–	·	·
CCS(=O)(=O)n1nc(-c2ccco2)nc1N	–	–	·	–	–	–	·
CCOC(=O)C1CCN(c2ncnc3c(C)csc23)CC1	·	–	·	·	–	·	·
SMILES	WT yeast gro inh	ROMK primary	Ins promoter up	Lmaj promast	KCC2 mod	Insulin prom inh	ROMK retest
CCN(CC)C(=O)CSC(Nc1ccc(F)cc1)=C(C#N)C#N	·	·	–	·	–	·	0.059
CCOCCn1c(N2CCN(c3ccc(OC)cc3)CC2)nc2c1c(=O)n(C)c(=O)n2C	–	·	–	–	–	–	·
COc1ccc(Cc2nn3c(-c4cc(OC)c(OC)c(OC)c4)nnc3s2)cc1	–	-2.6	–	–	·	–	?
CN(c1ccccc1)S(=O)(=O)c1cccc(C(=O)Nc2ncn[nH]2)c1	·	·	–	·	–	·	·
Cc1ccnc(NC(=O)CCC(=O)N(CC(=O)NC2CCCCC2)Cc2cccs2)c1	–	–	–	–	–	–	–
CC1=CC(C)C2COC(c3ccc[n+](C)c3)C1C2C (stereo not given)	–	·	–	–	–	–	·
Cc1ccc(NC(=O)C(=O)Nc2ccccn2)cc1	–	–	–	–	–	–	·
Cn1c(=O)c([N+](=O)[O-])c(-n2ccnc2)c2ccccc21	–	-8.3	–	–	–	·	0.048
CN(C)c1cc(Nc2cccc(O)c2)c([N+](=O)[O-])c2nonc12	·	–	–	·	–	·	·
O=C(c1ccc([N+](=O)[O-])cc1)N1CCSC1c1ccc(Cl)cc1 (stereo not given)	–	-3.35	·	–	–	–	?
O=C(c1cccc2ccccc12)N1CCN(c2ccc([N+](=O)[O-])c(N3CCOCC3)c2)CC1	–	·	–	–	–	·	–
COC(=O)c1ccc(OC(=O)c2ccc(OC)c(OC)c2)c(OC)c1	–	-3.9	–	–	–	–	–
O=C(O)c1cc(NCc2ccc(F)cc2)ccc1N1CCOCC1	–	·	–	–	–	–	·
O=C1C(=O)c2ccccc2C(O)=C1c1cccc([N+](=O)[O-])c1	·	·	–	·	–	·	·
Clc1ccc(-c2ccc(/C=N/Nc3cc(N4CCOCC4)nc(N4CCOCC4)n3)o2)cc1	60	-4	–	–	–	–	0.058
Cc1c(C(N)=O)sc2ncn(CC(=O)OC(C)C)c(=O)c12	–	·	–	–	–	–	·
COc1ccc(-c2[nH]n(-c3ccc([N+](=O)[O-])cc3)c(=O)c2C=NCCN2CCNCC2)cc1	–	-3	–	–	–	–	0.059
COc1ccc(NC(=O)CCC(=O)OCc2ccc([N+](=O)[O-])cc2)cc1	–	–	·	–	–	·	·
Cc1cc(C)c(C#N)c(Nc2ccc3c(c2)OCCO3)n1	–	·	–	–	–	·	·
O=C(c1cc(F)ccc1F)C1CCCN(Cc2cccn2-c2ccccn2)C1 (stereo not given)	·	·	–	·	–	·	·
Cc1ccc(NS(=O)(=O)c2cc3c4c(cccc4c2)C(=O)NC3=O)cc1	·	1.7	–	–	–	·	?
O=C(CN1CCCCC1)Nc1ccccc1-c1ccccc1	–	–	–	–	–	–	·
Fc1cc(NCc2ccccc2)nc(NCc2ccccc2)n1	–	-5.8	–	–	–	–	0.05
O=C(C1CC1)N1CCc2cc(S(=O)(=O)N3CCOCC3)ccc21	–	–	–	–	·	–	·
O=C(CSc1ccc(-c2ccccn2)nn1)N1CCCCC1	–	–	–	–	–	–	·
CCC(OCC(O)CN1CCN(CCN2C(=O)c3cccc4cccc(c34)C2=O)CC1)c1ccccc1 (stereo not given)	–	-3.6	–	97	–	–	0.059
CCOc1ccccc1N(CC(=O)N1CCOCC1)S(=O)(=O)c1ccc(SC)cc1	–	-7.4	–	–	–	–	0.034
C/C(=N\Nc1ccc([N+](=O)[O-])cc1)c1ccc(O)cc1	–	-4.5	–	–	–	·	0.053
Fc1ccc2[nH]c3c(N4CCc5ccccc5C4)ncnc3c2c1	·	–	–	·	–	·	·
